Htt clearance: clearance of mutant huntingtin inclusions, primary screen, imaging, HeLa Exon1htt(103Q)mCFP, confocal imaging; aggregate imaging; zero = plate's median compound well; inhibition, % at 1.5 µM; 0.42% of 47,000 active; AID 853, 2007;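 active = inhibition of aggregate fluorescence above about 70%, also judged a hit by eye on the cell image, limit read from the data, passing the limit was not always enough; inconclusive = no rule stated for this call; inactive = not judged a hit on image review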;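 note: cells exposed to compound for three days before fixation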
D1 mod: D1 CRE-luciferase signal change, two-sided – cell-based, HEK293 D1, dopamine EC30, D1 allosteric modulator project, primary screen; D(1A) dopamine receptor (Homo sapiens), P21728; dopamine EC30 potentiation; actives deviate in either direction; B-score at 10 µM; 5.9% of 58,000 active; AID 641, 2007;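 active = luminescence count or its row- and column-corrected plate score outside the 99.7% band of the plate's sample wells, on either side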
M1 agonist: M1 muscarinic receptor agonists, primary screen, CHO-M1 cells, Fluo-4 calcium, agonist mode; Muscarinic acetylcholine receptor M1; B-score at 10 µM; 3% of 64,000 active; AID 626, 2007; Fluo-4 calcium fluorescence; hits give high values;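 active = fluorescence rise, raw or as B-score row- and column-corrected plate score, outside the 99.7% band of its plate's samples, either direction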
WNV protease inh: inhibitors of WNV NS2B-NS3 protease, primary screen, biochemical, fluorogenic substrate | Genome polyprotein (West Nile virus), P06935 | fluorogenic substrate Ex360/Em465; hits give low values | z-score (test concentration not listed) | 0.18% of 65,000 active | AID 577, 2007; in the data active = z-score below about -3
M1 antag: antagonists of rat M1 muscarinic receptor; Muscarinic acetylcholine receptor M1 (Rattus norvegicus), P08482; CHO-M1 cells, Fluo-4 calcium, ACh EC80 antagonist mode; hits give low values; B-score at 10 µM; 3.4% of 64,000 active;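 active = calcium fluorescence response, raw or row-and-column corrected B-score, differing from the plate sample mean either way at a set confidence level, mostly lower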
Target sequence (P08482 whole entry, looked up): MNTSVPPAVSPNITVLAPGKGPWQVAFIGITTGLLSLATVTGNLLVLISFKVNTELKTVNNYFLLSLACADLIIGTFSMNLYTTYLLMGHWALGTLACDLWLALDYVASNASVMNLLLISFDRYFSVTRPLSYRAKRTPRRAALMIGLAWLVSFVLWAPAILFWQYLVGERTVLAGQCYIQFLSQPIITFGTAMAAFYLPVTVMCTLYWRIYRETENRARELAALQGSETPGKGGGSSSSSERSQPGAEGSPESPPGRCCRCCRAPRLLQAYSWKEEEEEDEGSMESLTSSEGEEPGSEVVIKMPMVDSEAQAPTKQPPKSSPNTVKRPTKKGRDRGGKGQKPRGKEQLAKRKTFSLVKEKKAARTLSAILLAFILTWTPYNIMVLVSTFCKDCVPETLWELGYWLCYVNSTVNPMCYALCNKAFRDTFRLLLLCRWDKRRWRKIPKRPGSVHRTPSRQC
D1 PAM confirm: D1 receptor positive allosteric modulators, retest, confirmation, cell-based, HEK293 D1, CRE-luciferase, duplicate; shares compounds with D1 mod; dopamine EC30 potentiation; hits give high values; luminescence at 10 µM; 88% of 2,200 active; AID 642, 2007;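 active = luminescence in either of two replicates above the same-plate mean plus 3 SD of the low-dose dopamine control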
D1 ag no DA: D1 receptor agonism without dopamine, confirmation, mechanism study for D1 allosteric modulator project, cell-based, HEK293 D1, CRE-luciferase, secondary assay 1. shares compounds with D1 mod. luminescence, no dopamine; hits give high values. luminescence at 10 µM. 0.8% of 1,900 active. AID 646, 2007; in the data active = luminescence above about 3900
Isoprot counter: isoproterenol response counter-screen activity for D1 modulators | shares compounds with D1 mod | HEK293 D1 CRE-luciferase, isoproterenol EC30 counter-screen | calls only at 10 µM | 63% of 2,200 active | AID 647;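 active = luminescence in either replicate above plate mean of wells with a partly effective reference agonist dose plus 3 SD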;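 note: isoproterenol raises cAMP through native beta-adrenoceptor Gs so signal bypasses D1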
* = called active by the depositor. Most compounds without a hit are left out; they make up all but 8.9% or so of the library.

Screening FC(F)(F)c1nnc2sc(-c3cccs3)nn12 returned Htt clearance 59.2, D1 mod 21.9*, M1 agonist 0.391, WNV protease inh -0.46, M1 antag 0.223, D1 PAM confirm 10532*, D1 ag no DA 1524 and Isoprot counter active.
For CCCCc1nc2n[nH]c(N)c2c2c1CCC2 the results were Htt clearance inconclusive, D1 mod 7.93*, M1 agonist 0.46, WNV protease inh 0.31, M1 antag -0.0534, D1 PAM confirm 22688*, D1 ag no DA 1740 and Isoprot counter active.
Screening Cn1c(=O)[nH]c(=O)c2c1nc(NC1CCCCC1)n2Cc1ccccc1 returned D1 mod 6.81*, M1 agonist 0.306, WNV protease inh -1.41, M1 antag 0.0148, D1 PAM confirm 8436*, D1 ag no DA 1500 and Isoprot counter active.
Screening Fc1cccc(Cl)c1Cn1nnc(-c2ccc3c(c2)OCO3)n1 returned D1 mod 0.0576, M1 agonist 0.07, WNV protease inh -0.31 and M1 antag 0.503.
`CC(C)(C)OC(=O)N1CCC(c2c(C(=O)O)cnn2-c2ccccc2)CC1` gave Htt clearance -120.5, D1 mod -1.62, M1 agonist 0.18, WNV protease inh 1.79 and M1 antag 0.984.
For O=C(COc1ccccc1)NCc1nnc(SCC(=O)Nc2nccs2)n1-c1ccccc1 the results were D1 mod 3.88*, M1 agonist 1.31, WNV protease inh -0.69, M1 antag -1.06, D1 PAM confirm 7240, D1 ag no DA 1652 and Isoprot counter inactive.
Screening Nc1nc2sc3c(c2c(=O)s1)CCCC3 returned D1 mod 13.9*, M1 agonist 1.16, WNV protease inh -0.28, M1 antag 0.237, D1 PAM confirm 13312*, D1 ag no DA 1256 and Isoprot counter active.
COc1ccc(C2(C)NC(=O)N(Cc3cc(Cl)cc4c3OCOC4)C2=O)cc1OC (stereo not given) was read as D1 mod 10.4*, M1 agonist 0.626, WNV protease inh -0.33, M1 antag 0.104, D1 PAM confirm 22312*, D1 ag no DA 1836 and Isoprot counter active.
For Cc1n[nH]c(C)c1N1C(=O)c2cccc3c(Br)ccc(c23)C1=O the results were Htt clearance -28.4.
`CC(C)(C)c1cc(NS(=O)(=O)c2ccc3c(c2)OCCO3)on1` gave Htt clearance -23.6, D1 mod -1.3, M1 agonist -0.0145, WNV protease inh -0.43 and M1 antag 0.0179.
Screening c1ccc(N(c2ccccc2)c2nc(-n3ccnc3)nc(-n3ccnc3)n2)cc1 returned Htt clearance -4.5, D1 mod 5.7*, M1 agonist 0.338, WNV protease inh 0.5, M1 antag -0.214, D1 PAM confirm 18076*, D1 ag no DA 1612 and Isoprot counter active.
CCc1ccc(C2CC(c3cccc(OC)c3)n3nc(N)nc3N2)cc1 (stereo not given) was read as D1 mod 0.0876, M1 agonist -0.229, WNV protease inh -0.89 and M1 antag -0.21.
For Cc1c(NC(=O)c2ccc(F)cc2)c(=O)n(-c2ccccc2)n1C the results were D1 mod -0.509, M1 agonist 1.43, WNV protease inh 0.25 and M1 antag 0.45.
Screening C/C(CCc1oc2ccccc2c1-c1ccc(C)o1)=N/O returned D1 mod 7.15*, M1 agonist 0.351, WNV protease inh 0.57, M1 antag 0.0929, D1 PAM confirm 9460*, D1 ag no DA 1544 and Isoprot counter inactive.
Screening CCN(CC)CCCN1C(=O)C(=O)/C(=C(/O)c2ccccc2)C1c1ccccn1 (stereo not given) returned D1 mod -0.574, M1 agonist 0.984, WNV protease inh 0.48 and M1 antag 0.0956.
Screening Cn1c(=O)[nH]c(=O)c2c1nc(N1CCCCC1)n2CCOc1ccccc1 returned Htt clearance -8.5, D1 mod 14*, M1 agonist 0.415, WNV protease inh 0.73, M1 antag 0.638, D1 PAM confirm 22140*, D1 ag no DA 1548 and Isoprot counter active.
COc1ccc(CN(CCN2CCOCC2)C(=O)c2c(F)cccc2F)cc1OC was read as Htt clearance -4.9, D1 mod 1.48, M1 agonist 0.341, WNV protease inh 0.15 and M1 antag 1.13.
`CCOC(=O)N1CCC(NCCNC(=O)c2ccccc2)CC1` gave Htt clearance -98.3, D1 mod -0.0452 and WNV protease inh 0.91.
Screening O=C(O)CNC(=O)CCN1C(=O)c2ccccc2C1=O returned Htt clearance -38.6.
COCC(=O)Nc1ccccc1NC(C)=O was read as Htt clearance 27.4, D1 mod -0.0255, M1 agonist -0.0629, WNV protease inh -0.11 and M1 antag -0.552.
For Cc1noc(NS(=O)(=O)c2ccc(N/C=C/C(=O)c3ccc4c(c3)OCO4)cc2)c1C the results were Htt clearance -30.8, D1 mod 8.47*, M1 agonist 0.612, WNV protease inh -1.61, M1 antag 0.0516, D1 PAM confirm 13260*, D1 ag no DA 1840 and Isoprot counter active.
`O=C(O)C1C2CCC(O2)C1C(=O)NCc1ccncc1` (stereo not given) gave Htt clearance -18.1, D1 mod 2.26, M1 agonist -0.303, WNV protease inh 2.43 and M1 antag 1.09.
For Cc1nc(NS(=O)(=O)c2ccccc2)sc1NC(=O)OC(C)C the results were D1 mod 2.36*, M1 agonist -0.0135, WNV protease inh 0.01, M1 antag -0.894, D1 PAM confirm 4964 and Isoprot counter inactive.
For CN1CCN(c2ccc(Cl)cc2NC(=O)c2cccc(S(=O)(=O)N(C)C)c2)CC1 the results were D1 mod 5.21*, M1 agonist -0.0514, WNV protease inh -0.94, M1 antag -0.977, D1 PAM confirm 13264*, D1 ag no DA 1580 and Isoprot counter inactive.
Screening COc1ccc(NC(=O)C2CC(c3ccc(OC)c(OC)c3)=NO2)cc1OC (stereo not given) returned Htt clearance 1.9, D1 mod 7.07*, M1 agonist 0.717, WNV protease inh 0.05, M1 antag 0.0508, D1 PAM confirm 12656*, D1 ag no DA 1588 and Isoprot counter active.
`OC1(c2cccc(C(F)(F)F)c2)CCN(c2ncnc3c2[nH]c2ccc(F)cc23)CC1` gave D1 mod -0.321, M1 agonist 0.34, WNV protease inh -1.22 and M1 antag 0.225.

Bioassay records (PubChem)
